# Compound activity: PubChem, several laboratories
# In the library only some 13% were active in any assay of this set; here they are far more common.
# WT yeast gro inh: growth inhibition of WT yeast, mitochondrial fusion screen. mitochondrial fusion phenotypic screen, WT strain. inhibition, % at 10 µM. 2.1% of 190,000 active. AID 1362; in the data active = inhibition above about 58%; tested in S. cerevisiae
# RAM network inh: blocks the yeast RAM network. 1.8% of 190,000 active. inhibition, % at 50 µM. S. cerevisiae dse1pr::URA3 reporter, 5-FOA growth OD615, 2 d; analog-sensitive cbk1-as2 kinase mutant strain;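 active = inhibition above a set limit, 3 SD over mean compound inhibition, cut at about 8.4% in these data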;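 note: inhibition rescues growth on 5-FOA so higher OD means more RAM inhibition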
# CHOP inhibitor: blocks CHOP induction under ER stress; CHO-K1 CHOP-promoter luciferase, tunicamycin-induced, 15-18 h; AID 2732; 3.8% of 220,000 active; inhibition, % at 10 µM;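 active = compounds that reduced the stress-induced luciferase reporter signal by more than about 70% of percent inhibition, limit read from the data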
# Lmaj promast: Leishmania major promastigote growth inhibition. Leishmania major promastigotes, resazurin fluorescence viability. inhibition, % at 10 µM. 9% of 200,000 active. AID 1063; in the data active = inhibition above about 50%;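 note: promastigotes grown with compound for 44 hours at 28 °C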
# Numbers stand for hits; 0 = inactive; - = not tested or not shown.
SMILES,WT yeast gro inh,RAM network inh,CHOP inhibitor,Lmaj promast
Cc1[nH]nc2c1C(C(C)C)C(C#N)=C(N)O2 (stereo unspecified),0,0,0,0
O=C(CSc1nncs1)Nc1cc(-c2ccccc2)nn1-c1ccccc1,0,0,0,51
CCCCCCCCCCCCCCCCCC(=O)NCC(COP(=O)([O-])OCC[N+](C)(C)C)OCC (stereo unspecified),-,-,0,-
O=C(CSc1cccc[n+]1[O-])c1cc(Cl)ccc1Cl,0,0,0,99
Cc1cccc(NC(=O)CSc2nnc(-c3cc(C)n(-c4ccccc4)c3C)o2)c1C,0,0,91,0
Cn1c(SCC(=O)NNC(=O)Cc2ccccc2)nc2ccccc2c1=O,0,0,0,0
CC(C)C(=O)N(Cc1ccc2c(c1)OCO2)Cc1ccccn1,0,0,0,0
Cc1cccc(-n2cc(CN(C)Cc3nccn3C)c(-c3cccc(F)c3)n2)c1,0,0,0,0
CCN(CC)CC(=O)Nc1ccc2c(c1)Nc1ccccc1CC2,0,0,0,52
O=C(/C(=C\c1ccccc1)c1nc2ccccc2[nH]1)c1ccc(Cl)cc1,0,0,87,100
Cc1ccc(CC(=O)Nc2ccccc2-c2ccccc2)cc1C,0,0,89.5,70.0
CC(C)NC(=O)c1ccccc1NC(=O)C1COc2ccccc2O1 (stereo unspecified),0,0,0,54.9
Cc1cc(C)cc(-c2nnc(SCC(=O)c3ccc4c(c3)OCCO4)o2)c1,0,0,0,0
Cc1ccc(NC(=S)NCCSc2ccc(Cl)cc2)cc1,0,0,0,0
C/C(=C\c1ccccc1)C(=O)NCc1ccco1,0,0,0,0
O=C1CCC(C(=O)O)(c2ccccc2)C1 (stereo unspecified),0,0,0,0
COC(=O)c1c(C)[nH]c(C(=O)CSc2nnnn2-c2ccccc2)c1C,0,0,77,0
O=C(NC(=S)N(CCO)Cc1ccccc1)c1cc(Br)ccc1Cl,0,0,0,0
Cc1ccc(C(=O)NC(C#N)=C(Cl)Cl)cc1,0,0,80,0
O=C(CNC(=O)c1ccccc1O)N/N=C/c1cc(Br)ccc1OC(=O)/C=C/c1ccco1,0,0,0,68
O=C(Oc1cccnc1)c1ccc(Cl)c(Cl)c1,96,0,0,0
CC1=Nc2ccccc2/C1=C\c1nc(-c2ccc(F)cc2)oc1O,0,8.6,0,0
CC(=O)c1sc(N/N=C\c2cccc(Br)c2)nc1C,0,0,81,0
CC1CCCCC1NC(=O)/C(C#N)=C/c1ccc(F)c(F)c1 (stereo unspecified),0,0,0,96.4
C/C(=N\NC(=O)c1ccc(C)cc1C)c1ccc(-n2ccnc2)cc1,0,0,0,79
SMILES,WT yeast gro inh,RAM network inh,CHOP inhibitor,Lmaj promast
CC1=C(C#N)C(NC(=O)c2ccc(C)cc2)(C(F)(F)F)C(=O)N1 (stereo unspecified),77,0,0,0
C=CCn1c(SCC(O)Cn2c3ccccc3c3ccccc32)nnc1-c1ccco1 (stereo unspecified),0,0,77,0
O=C1CCC(/C=C/c2ccccc2)=NN1Cc1ccccc1,0,0,0,0
Cc1cc(C(=O)OCC(=O)NCc2ccco2)c(C)n1-c1ccc(F)cc1,0,0,-,0
COc1ccc(S(=O)(=O)NCC(c2cccnc2)N2CCN(c3ccccc3)CC2)cc1C (stereo unspecified),0,0,0,97
CCOC(=O)c1ccc2c(c1)nc(SCc1cn3ccsc3n1)n2CC,0,0,0,99.3
CC(=O)c1c(C)[nH]c(C(=O)CSc2nnc(-c3ccco3)n2Cc2ccccc2)c1C,0,0,0,0
Cc1cc(C(=O)COC(=O)C2=NNC(=O)CC2)c(C)n1-c1cccc(C(F)(F)F)c1,0,0,0,0
N=c1c(C(=O)NCc2ccco2)cc2c(=O)n3ccccc3nc2n1Cc1ccc(Cl)cc1,74,0,-,0
CN(c1ccc(C(=O)NCCSCc2ccccc2)cc1)S(=O)(=O)c1ccccc1,0,0,0,82
Cc1ccc2nc(-c3ccccn3)c(NC3CCCC3)n2c1,74,0,0,100
CCOC(=O)/C(=C\c1cccc(O)c1)c1nc2sc(C)c(C)c2c(=O)[nH]1,0,0,0,99
O=C(c1ccc(Cl)cc1)N1CCC(c2nc(-c3cccs3)no2)CC1,0,0,0,87
Cc1ccc2cc(/C=C/C(=O)c3ccco3)c(Cl)nc2c1,-,-,0,-
O=C(NNC(=O)c1cc2cc3ccccc3nc2s1)c1ccc(F)cc1,0,0,89,0
CCOC(=O)C(=O)NNc1ccc(C)cc1,61.7,0,0,0
Cc1ccc2cc3cc(C(=O)NCCCN4CCCCCC4)oc3nc2c1,0,0,0,97
Brc1cccc(OCCOCCn2ccnc2)c1,0,0,0,99
Cc1ccc2c(c1)c1c3n2CCN(C(=O)CN2CCN(C)CC2)C3CCC1 (stereo unspecified),0,0,0,0
S=C(N/N=C/c1cccc2ccccc12)Nc1cccc(Cl)c1,-,-,0,-
COc1cccc(Sc2ccccc2/C=N/NC(N)=O)c1,0,0,0,0
CCN1C(=O)/C(=C/c2nc3ccccc3c(=O)n2-c2ccc(C)cc2)c2ccccc21,0,0,0,99
O=C(CC1SC(=Nc2cccc3ccccc23)N(Cc2ccccn2)C1=O)Nc1ccccc1Br (stereo unspecified),0,0,0,0
CCOC(=O)c1ccc(NC(=O)CSC(=S)N2CCOCC2)cc1,0,0,0,97
Cc1ccc(C(=O)Nc2nc(-c3ccccn3)cs2)o1,-,-,0,-
SMILES,WT yeast gro inh,RAM network inh,CHOP inhibitor,Lmaj promast
O=C(Nc1ccccc1Br)C1CCN(C(=O)Cc2ccccc2)CC1,0,0,0,0
COc1cccc(CN2CCN(Cc3cc(OC)c(OC)cc3[N+](=O)[O-])CC2)c1,0,0,0,60
Cc1ccc2[nH]c3c(c2c1)CCCC3=O,0,0,0,0
c1ccc(Nc2ccccc2Nc2ccccn2)nc1,0,0,0,0
Cc1[nH]c(C)c2c(=O)[nH]ncc12,-,-,0,-
C/C(=N\Nc1ccc(C(=O)c2c(C)cc3ccccn23)cc1[N+](=O)[O-])c1ccc(O)cc1,-,-,0,-
Nc1cc(C(F)(F)F)ccc1Nc1ccccc1,0,0,0,0
O=C1O/C(=C/c2ccccc2)N=C1c1ccccc1,0,0,87,0
O=C(CSc1cccs1)Nc1ccc2ccccc2c1,0,0,0,0
Cc1ccc(-c2[nH][nH]c(=O)c(=O)c2N=Nc2ccccc2)cc1,-,-,75,-
Cc1ccc(SCCOCCN2CCc3ccccc3C2)cc1,0,0,0,92.2
c1ccc(CNc2ncnc3ccccc23)cc1,0,0,-,0
